# Results taken from paper PMC7862700, “An all-to-all approach to the identification of sequence-specific readers for epigenetic DNA modifications on cytosine”.
# Key:
# Assay in all cases: DAPPL (digital affinity profiling via proximity ligation, sequencing); 10 mM Tris-HCl pH 7.5, 50 mM NaCl, 1 mM DTT, 4% glycerol, room temperature, 30 min; GST-TFs on glutathione beads, 16-mer random dsDNA library, 0.1% formaldehyde crosslink after washing; high values mean tight binding
# [1] = molecular target: T1, FLI1 (Homo sapiens, UniProt Q01543 1-452); settings: protein: recombinant; tags: N-terminal GST; dsDNA, one strand shown
# T1 sequence: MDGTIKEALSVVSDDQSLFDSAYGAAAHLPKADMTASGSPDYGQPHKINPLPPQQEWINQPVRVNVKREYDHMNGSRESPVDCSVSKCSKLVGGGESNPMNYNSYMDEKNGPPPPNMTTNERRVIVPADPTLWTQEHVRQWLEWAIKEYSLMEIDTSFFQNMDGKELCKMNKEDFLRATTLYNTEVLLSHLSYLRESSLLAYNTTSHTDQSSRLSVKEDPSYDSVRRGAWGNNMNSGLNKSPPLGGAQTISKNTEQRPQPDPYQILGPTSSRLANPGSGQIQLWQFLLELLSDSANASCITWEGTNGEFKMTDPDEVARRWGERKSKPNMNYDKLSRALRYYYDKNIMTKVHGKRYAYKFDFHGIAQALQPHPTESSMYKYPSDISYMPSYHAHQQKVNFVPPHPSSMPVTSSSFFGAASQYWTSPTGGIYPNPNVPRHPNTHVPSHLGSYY
# Procedure, shortened: (§1)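 GST fusions of human transcription factors were expressed in yeast and captured with glutathione beads. Once given DNA barcodes and pooled alongside a tag-only sample, they were incubated for 30 min at room temperature with 200 nmole of a random double-stranded 16-mer DNA library in Tris/NaCl/DTT/glycerol buffer, then washed, crosslinked (0.1% formaldehyde), proximity-ligated, PCR-amplified and sequenced on an Illumina NextSeq500. The binding signal of each hexamer is its read frequency for a factor divided by its frequency for the tag-only sample.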
# [2] = molecular target: T2, ELK1 (Homo sapiens, UniProt P19419 1-428); settings: protein: recombinant; tags: N-terminal GST; dsDNA, one strand shown
# T2 sequence: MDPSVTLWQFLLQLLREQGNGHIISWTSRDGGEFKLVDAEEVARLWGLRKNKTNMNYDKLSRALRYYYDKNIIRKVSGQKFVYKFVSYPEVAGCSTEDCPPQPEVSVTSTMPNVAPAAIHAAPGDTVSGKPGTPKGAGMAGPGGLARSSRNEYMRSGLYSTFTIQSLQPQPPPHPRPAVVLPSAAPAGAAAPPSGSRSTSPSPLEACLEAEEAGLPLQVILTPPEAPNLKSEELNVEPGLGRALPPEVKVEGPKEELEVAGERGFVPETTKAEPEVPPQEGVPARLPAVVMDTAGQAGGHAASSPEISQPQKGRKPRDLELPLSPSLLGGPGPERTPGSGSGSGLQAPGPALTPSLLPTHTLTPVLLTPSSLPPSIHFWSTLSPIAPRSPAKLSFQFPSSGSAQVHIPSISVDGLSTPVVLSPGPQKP
# Procedure, shortened: as §1
# [3] = molecular target: T3, GABPA (Homo sapiens, UniProt Q06546 1-454); settings: protein: recombinant; tags: N-terminal GST; dsDNA, one strand shown
# T3 sequence: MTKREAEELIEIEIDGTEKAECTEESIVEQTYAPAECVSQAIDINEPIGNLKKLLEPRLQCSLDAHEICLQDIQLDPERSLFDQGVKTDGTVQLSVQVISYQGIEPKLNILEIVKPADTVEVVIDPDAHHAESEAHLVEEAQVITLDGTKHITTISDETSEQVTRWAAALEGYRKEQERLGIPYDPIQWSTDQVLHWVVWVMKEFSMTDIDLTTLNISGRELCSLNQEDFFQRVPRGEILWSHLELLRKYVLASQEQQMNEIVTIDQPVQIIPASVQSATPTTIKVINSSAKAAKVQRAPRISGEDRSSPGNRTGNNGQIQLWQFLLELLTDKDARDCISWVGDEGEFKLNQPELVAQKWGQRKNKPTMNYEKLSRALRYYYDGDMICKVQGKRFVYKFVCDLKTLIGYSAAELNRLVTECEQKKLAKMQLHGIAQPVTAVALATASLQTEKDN
# Procedure, shortened: as §1
# [4] = molecular target: T4, ERG (Homo sapiens, UniProt P11308 1-479); settings: protein: recombinant; tags: N-terminal GST; dsDNA, one strand shown
# T4 sequence: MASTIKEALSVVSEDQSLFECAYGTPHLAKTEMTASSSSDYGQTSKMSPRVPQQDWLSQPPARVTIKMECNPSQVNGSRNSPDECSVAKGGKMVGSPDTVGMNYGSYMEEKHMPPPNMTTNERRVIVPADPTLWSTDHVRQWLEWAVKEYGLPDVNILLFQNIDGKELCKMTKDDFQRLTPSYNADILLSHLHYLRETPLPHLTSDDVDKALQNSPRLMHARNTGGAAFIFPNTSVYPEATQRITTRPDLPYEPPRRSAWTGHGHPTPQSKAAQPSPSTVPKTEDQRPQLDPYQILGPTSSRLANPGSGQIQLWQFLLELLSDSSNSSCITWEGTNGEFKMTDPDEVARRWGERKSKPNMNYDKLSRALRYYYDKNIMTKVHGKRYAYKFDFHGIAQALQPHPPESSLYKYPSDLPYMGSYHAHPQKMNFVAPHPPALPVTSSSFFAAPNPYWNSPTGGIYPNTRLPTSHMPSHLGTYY
# Procedure, shortened: as §1
# [5] = molecular target: ELF1 (Homo sapiens, UniProt P32519 1-619); settings: protein: recombinant; tags: N-terminal GST; dsDNA, one strand shown
# ELF1, sequence (P32519 whole entry): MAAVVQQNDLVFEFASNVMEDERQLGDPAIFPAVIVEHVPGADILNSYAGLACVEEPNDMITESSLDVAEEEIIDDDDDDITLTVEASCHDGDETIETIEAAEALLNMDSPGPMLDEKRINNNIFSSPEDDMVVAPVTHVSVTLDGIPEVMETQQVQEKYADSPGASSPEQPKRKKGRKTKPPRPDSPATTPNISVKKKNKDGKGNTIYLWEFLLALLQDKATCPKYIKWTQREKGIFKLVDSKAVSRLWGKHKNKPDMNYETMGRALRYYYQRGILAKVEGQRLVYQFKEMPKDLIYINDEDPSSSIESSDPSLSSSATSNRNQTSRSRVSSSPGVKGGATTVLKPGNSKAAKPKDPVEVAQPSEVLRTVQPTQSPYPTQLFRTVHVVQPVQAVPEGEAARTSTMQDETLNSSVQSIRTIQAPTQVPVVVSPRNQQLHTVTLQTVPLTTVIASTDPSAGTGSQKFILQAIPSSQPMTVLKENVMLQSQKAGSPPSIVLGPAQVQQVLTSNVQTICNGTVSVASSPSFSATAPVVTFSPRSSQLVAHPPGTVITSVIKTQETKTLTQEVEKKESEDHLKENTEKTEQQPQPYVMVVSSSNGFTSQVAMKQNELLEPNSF
# Procedure, shortened: as §1
# [6] = molecular target: T5, EHF (Homo sapiens, UniProt Q9NZC4 1-300); settings: protein: recombinant; tags: N-terminal GST; dsDNA, one strand shown
# T5 sequence: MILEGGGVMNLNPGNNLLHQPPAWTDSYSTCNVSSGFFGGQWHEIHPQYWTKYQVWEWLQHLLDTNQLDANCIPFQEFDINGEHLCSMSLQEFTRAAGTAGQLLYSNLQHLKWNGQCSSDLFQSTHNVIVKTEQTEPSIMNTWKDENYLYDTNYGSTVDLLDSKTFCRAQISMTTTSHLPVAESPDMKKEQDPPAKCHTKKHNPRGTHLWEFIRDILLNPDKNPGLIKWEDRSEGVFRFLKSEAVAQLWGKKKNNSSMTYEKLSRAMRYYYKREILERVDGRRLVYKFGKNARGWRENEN
# Procedure, shortened: as §1
# [7] = molecular target: SPI1 (Homo sapiens, UniProt P17947 1-270); settings: protein: recombinant; tags: N-terminal GST; dsDNA, one strand shown
# Procedure, shortened: as §1
# [8] = molecular target: SPIB (Homo sapiens, UniProt Q01892 1-262); settings: protein: recombinant; tags: N-terminal GST; dsDNA, one strand shown
# SPIB, sequence (Q01892 whole entry): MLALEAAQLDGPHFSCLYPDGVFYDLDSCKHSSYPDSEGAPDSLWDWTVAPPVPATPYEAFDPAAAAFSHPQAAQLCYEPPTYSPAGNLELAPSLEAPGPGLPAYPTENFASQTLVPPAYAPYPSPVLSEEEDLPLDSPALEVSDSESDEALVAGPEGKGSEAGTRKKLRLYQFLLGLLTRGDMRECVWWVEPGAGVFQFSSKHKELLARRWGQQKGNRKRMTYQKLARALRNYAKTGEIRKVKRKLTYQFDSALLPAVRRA
# Procedure, shortened: as §1
# [9] = molecular target: T6, ELK3 (Homo sapiens, UniProt P41970 1-407); settings: protein: recombinant; tags: N-terminal GST; dsDNA, one strand shown
# T6 sequence: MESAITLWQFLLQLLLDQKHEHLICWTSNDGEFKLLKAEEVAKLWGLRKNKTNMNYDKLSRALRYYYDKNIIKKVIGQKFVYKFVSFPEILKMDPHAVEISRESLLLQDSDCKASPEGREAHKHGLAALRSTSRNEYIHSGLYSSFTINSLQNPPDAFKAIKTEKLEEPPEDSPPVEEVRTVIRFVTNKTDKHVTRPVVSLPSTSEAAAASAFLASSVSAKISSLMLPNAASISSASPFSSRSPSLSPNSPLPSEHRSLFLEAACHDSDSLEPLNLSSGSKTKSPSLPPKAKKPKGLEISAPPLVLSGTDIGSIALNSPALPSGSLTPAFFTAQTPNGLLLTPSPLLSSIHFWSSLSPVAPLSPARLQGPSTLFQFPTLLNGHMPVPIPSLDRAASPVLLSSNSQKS
# Procedure, shortened: as §1
# [10] = molecular target: T7, FEV (Homo sapiens, UniProt Q99581 1-238); settings: protein: recombinant; tags: N-terminal GST; dsDNA, one strand shown
# T7 sequence: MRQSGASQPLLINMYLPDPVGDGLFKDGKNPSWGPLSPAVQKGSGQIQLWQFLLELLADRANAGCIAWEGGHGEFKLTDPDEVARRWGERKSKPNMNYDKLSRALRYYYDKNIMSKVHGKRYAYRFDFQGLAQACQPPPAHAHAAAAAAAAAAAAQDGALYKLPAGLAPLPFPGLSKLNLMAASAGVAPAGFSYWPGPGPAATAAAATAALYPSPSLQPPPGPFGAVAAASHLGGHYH
# Procedure, shortened: as §1
# [11] = molecular target: ETV5 (Homo sapiens, UniProt P41161 1-510); settings: protein: recombinant; tags: N-terminal GST; dsDNA, one strand shown
# ETV5, sequence (P41161 whole entry): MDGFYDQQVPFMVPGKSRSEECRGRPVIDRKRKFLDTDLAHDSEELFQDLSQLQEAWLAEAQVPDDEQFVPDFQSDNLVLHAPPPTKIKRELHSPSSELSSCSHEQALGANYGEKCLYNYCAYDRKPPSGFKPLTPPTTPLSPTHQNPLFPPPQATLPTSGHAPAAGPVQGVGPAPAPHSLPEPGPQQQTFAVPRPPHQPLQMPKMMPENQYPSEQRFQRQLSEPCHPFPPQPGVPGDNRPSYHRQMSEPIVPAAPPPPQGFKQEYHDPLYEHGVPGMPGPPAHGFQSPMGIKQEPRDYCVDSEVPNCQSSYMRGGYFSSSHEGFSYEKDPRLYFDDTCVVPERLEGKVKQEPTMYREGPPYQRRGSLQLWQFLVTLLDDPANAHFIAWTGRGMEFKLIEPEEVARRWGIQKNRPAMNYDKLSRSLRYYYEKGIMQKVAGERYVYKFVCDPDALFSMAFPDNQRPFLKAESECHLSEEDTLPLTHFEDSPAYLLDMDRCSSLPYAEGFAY
# Procedure, shortened: as §1
# [12] = molecular target: HSF1 (Homo sapiens, UniProt Q00613 1-529); settings: protein: recombinant; tags: N-terminal GST; chain copies: 3; dsDNA, one strand shown
# HSF1, sequence (Q00613 whole entry): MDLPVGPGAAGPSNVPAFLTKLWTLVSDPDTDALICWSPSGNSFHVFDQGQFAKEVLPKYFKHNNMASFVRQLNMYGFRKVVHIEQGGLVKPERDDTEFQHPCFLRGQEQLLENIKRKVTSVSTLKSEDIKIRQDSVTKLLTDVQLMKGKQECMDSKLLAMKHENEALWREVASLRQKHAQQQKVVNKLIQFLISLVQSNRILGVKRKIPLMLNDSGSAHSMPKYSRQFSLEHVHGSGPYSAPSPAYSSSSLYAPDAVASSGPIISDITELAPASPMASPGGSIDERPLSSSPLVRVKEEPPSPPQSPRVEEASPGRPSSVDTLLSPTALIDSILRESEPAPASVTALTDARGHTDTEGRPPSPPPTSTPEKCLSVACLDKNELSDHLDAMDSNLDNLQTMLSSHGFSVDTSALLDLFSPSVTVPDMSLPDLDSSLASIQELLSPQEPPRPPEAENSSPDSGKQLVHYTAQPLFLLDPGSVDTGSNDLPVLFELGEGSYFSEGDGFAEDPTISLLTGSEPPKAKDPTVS
# Procedure, shortened: as §1
# [13] = molecular target: T8, SPIC (Homo sapiens, UniProt Q8N5J4 1-248); settings: protein: recombinant; tags: N-terminal GST; dsDNA, one strand shown
# T8 sequence: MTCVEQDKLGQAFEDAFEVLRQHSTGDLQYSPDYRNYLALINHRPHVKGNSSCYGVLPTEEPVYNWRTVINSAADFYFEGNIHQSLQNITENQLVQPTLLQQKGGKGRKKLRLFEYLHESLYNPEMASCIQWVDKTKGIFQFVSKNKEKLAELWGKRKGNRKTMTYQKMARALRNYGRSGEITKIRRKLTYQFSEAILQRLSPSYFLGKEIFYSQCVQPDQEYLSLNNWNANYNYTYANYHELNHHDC
# Procedure, shortened: as §1
# [14] = molecular target: ELF4 (Homo sapiens, UniProt Q99607 1-663); settings: protein: recombinant; tags: N-terminal GST; dsDNA, one strand shown
# ELF4, sequence (Q99607 whole entry): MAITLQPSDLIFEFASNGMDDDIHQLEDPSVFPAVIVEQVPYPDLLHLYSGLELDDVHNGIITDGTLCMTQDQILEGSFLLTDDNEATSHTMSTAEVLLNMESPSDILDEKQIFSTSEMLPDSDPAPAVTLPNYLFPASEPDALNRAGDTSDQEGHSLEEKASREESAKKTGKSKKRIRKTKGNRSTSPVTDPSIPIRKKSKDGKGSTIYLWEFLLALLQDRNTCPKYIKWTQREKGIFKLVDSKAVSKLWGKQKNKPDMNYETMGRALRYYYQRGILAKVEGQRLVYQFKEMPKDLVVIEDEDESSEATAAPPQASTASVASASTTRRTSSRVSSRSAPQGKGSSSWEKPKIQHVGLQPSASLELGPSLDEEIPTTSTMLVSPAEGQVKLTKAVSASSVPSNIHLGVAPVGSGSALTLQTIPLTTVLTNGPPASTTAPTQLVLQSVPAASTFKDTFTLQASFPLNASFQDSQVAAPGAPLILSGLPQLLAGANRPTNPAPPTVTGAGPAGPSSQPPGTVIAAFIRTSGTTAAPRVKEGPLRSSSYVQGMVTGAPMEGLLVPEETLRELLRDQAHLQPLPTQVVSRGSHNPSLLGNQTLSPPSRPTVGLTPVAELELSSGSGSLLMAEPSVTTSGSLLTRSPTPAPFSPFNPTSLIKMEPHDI
# Procedure, shortened: as §1
# [15] = molecular target: T9, ELK4 (Homo sapiens, UniProt P28324-2 1-405); settings: protein: recombinant; tags: N-terminal GST; dsDNA, one strand shown
# T9 sequence: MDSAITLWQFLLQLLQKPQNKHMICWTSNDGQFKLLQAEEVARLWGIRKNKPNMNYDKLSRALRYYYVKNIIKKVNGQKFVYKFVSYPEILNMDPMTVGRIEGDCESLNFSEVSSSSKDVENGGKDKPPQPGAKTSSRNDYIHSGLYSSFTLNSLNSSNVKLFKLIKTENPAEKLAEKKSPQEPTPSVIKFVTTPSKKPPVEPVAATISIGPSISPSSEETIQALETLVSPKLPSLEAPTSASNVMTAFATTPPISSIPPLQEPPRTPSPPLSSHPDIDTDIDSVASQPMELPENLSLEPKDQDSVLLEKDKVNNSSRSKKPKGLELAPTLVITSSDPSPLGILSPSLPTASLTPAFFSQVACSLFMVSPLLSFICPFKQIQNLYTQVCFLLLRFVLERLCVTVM
# Procedure, shortened: as §1
# [16] = molecular target: T10, ETV2 (Homo sapiens, UniProt O00321 1-342); settings: protein: recombinant; tags: N-terminal GST; dsDNA, one strand shown
# T10 sequence: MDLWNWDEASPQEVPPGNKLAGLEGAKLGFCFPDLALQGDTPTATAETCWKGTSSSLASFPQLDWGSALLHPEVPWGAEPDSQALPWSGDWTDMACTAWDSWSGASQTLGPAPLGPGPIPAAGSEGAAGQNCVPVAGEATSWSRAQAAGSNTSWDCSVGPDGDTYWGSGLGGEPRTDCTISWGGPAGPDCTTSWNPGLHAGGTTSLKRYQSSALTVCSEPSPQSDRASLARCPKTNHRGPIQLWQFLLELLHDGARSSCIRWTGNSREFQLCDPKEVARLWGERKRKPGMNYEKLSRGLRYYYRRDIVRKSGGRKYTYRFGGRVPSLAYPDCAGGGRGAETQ
# Procedure, shortened: as §1
# [17] = molecular target: T11, ELF3 (Homo sapiens, UniProt P78545 1-371); settings: protein: recombinant; tags: N-terminal GST; dsDNA, one strand shown
# T11 sequence: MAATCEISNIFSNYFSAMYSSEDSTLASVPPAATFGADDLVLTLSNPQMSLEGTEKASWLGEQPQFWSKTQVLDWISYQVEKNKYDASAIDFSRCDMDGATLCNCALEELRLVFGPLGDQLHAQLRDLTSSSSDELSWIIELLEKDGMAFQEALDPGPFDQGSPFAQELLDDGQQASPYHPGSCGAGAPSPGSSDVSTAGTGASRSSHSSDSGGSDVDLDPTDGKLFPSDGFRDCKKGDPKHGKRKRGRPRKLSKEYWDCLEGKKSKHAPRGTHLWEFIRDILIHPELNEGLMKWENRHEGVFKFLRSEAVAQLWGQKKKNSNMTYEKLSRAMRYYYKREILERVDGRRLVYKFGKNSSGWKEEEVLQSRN
# Procedure, shortened: as §1
# [18] = molecular target: CRX (Homo sapiens, UniProt O43186 1-299); settings: protein: recombinant; tags: N-terminal GST; dsDNA, one strand shown
# CRX, sequence (O43186 whole entry): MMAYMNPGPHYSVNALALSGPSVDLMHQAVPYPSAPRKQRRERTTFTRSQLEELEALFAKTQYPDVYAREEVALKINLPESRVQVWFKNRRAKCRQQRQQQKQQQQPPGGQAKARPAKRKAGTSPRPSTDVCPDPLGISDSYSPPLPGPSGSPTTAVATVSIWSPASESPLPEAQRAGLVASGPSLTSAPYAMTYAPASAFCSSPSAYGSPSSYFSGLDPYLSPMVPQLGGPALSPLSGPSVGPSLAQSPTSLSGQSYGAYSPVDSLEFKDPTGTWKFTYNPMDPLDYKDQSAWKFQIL
# Procedure, shortened: as §1
# [19] = molecular target: ETV1 (Homo sapiens, UniProt P50549 1-477); settings: protein: recombinant; tags: N-terminal GST; dsDNA, one strand shown
# ETV1, sequence (P50549 whole entry): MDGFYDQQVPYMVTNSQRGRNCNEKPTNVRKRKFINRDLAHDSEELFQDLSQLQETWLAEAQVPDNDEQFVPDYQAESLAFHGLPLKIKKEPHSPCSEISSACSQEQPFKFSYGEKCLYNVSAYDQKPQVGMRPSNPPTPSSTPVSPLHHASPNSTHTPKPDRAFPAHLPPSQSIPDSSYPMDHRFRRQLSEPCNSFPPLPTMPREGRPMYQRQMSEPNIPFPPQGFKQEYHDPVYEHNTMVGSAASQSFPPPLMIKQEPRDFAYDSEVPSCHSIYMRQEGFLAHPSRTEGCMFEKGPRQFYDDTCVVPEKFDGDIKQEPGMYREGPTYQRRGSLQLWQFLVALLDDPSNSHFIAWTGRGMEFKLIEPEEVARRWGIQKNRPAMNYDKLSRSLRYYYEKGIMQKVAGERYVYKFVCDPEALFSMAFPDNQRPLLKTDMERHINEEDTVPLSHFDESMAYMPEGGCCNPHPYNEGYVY
# Procedure, shortened: as §1
sequence,measurement,setting,value
TTCCTA,binding signal,[1],"1.82 fold enrichment (6-mer frequency, TF over GST control)"
same,binding signal,[2],"1.72 fold enrichment (6-mer frequency, TF over GST control)"
same,binding signal,[3],"1.55 fold enrichment (6-mer frequency, TF over GST control)"
same,binding signal,[4],"1.78 fold enrichment (6-mer frequency, TF over GST control)"
same,binding signal,[5],"1.63 fold enrichment (6-mer frequency, TF over GST control)"
same,binding signal,[6],"1.59 fold enrichment (6-mer frequency, TF over GST control)"
same,binding signal,[7],"1.7 fold enrichment (6-mer frequency, TF over GST control)"
same,binding signal,[8],"1.93 fold enrichment (6-mer frequency, TF over GST control)"
same,binding signal,[9],"1.74 fold enrichment (6-mer frequency, TF over GST control)"
same,binding signal,[10],"1.62 fold enrichment (6-mer frequency, TF over GST control)"
same,binding signal,[11],"1.79 fold enrichment (6-mer frequency, TF over GST control)"
same,binding signal,[12],"1.59 fold enrichment (6-mer frequency, TF over GST control)"
same,binding signal,[13],"1.67 fold enrichment (6-mer frequency, TF over GST control)"
same,binding signal,[14],"1.57 fold enrichment (6-mer frequency, TF over GST control)"
same,binding signal,[15],"1.52 fold enrichment (6-mer frequency, TF over GST control)"
same,binding signal,[16],"1.77 fold enrichment (6-mer frequency, TF over GST control)"
same,binding signal,[17],"1.84 fold enrichment (6-mer frequency, TF over GST control)"
same,binding signal,[18],"1.47 fold enrichment (6-mer frequency, TF over GST control)"
same,binding signal,[19],"1.72 fold enrichment (6-mer frequency, TF over GST control)"
